# TCR activator – activates T cell receptor signaling; primary human leukocytes, anti-CD3, IL-2 HTRF, 48 h; Potency, µM (top dose mostly 9.22 µM), without a hit: at the top dose activation of IL-2 secretion, actives largely listed as activators; 330,000 tested, under 10 active; AID 504894; note: % of control where 0% means no effect
#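 IL-2 produced over 48 hr by a-CD3 bead-stimulated primary human leukocytes exposed to compounds was detected with a homogeneous time-resolved FRET immunoassay, 665nm acceptor signal after 320nm excitation.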
# A-T KAP1 phos – potential ataxia-telangiectasia treatment | F2112 A-T fibroblasts, KAP-1 phosphorylation AlphaLISA; neocarzinostatin DNA damage 30 min before lysis | Potency, µM (top dose mostly 57.5 µM), for the others: at the top dose activation, usual class: activators | 320,000 tested, 0.19% active | AID 485349; note: potency is the fitted concentration of half-maximal effect; % of control where 0% means no effect; nearly all actives have a fitted effect of over 45% in size
#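 hTERT-immortalized A-T patient fibroblasts (F2112), 500 cells/well in OPTI-MEM, 1% FBS, got compounds for 60 min, then NCS for 30 min at 37C. Lysates were then assayed for phospho-KAP-1 by AlphaLISA (anti-pKAP1 donor, anti-KAP1 acceptor beads), 6 hr at 25C.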
# ClpP mod – qHTS Assay for Activators of ClpP | AID 651965, 2013 | ATP-dependent Clp protease proteolytic subunit (Bacillus subtilis (strain 168)), P80244 | 340,000 tested, 1.9% active | purified B. subtilis ClpP, FRET peptide cleavage, 20 min | Potency, µM (highest dose often 57.5 µM), inactives show at the highest dose activity change, negative = active; active = well fitted falling curve with a large enough effect; inconclusive = small, poorly fitted or top-dose-only effect; inactive = no such curve, though single readings can be large or run the other way; note: potency is the fitted concentration of half-maximal effect; the source files actives as falling curves though it sought activators and does not explain the sign; nearly all actives have a fitted effect of over 65% in size
# Target sequence (P80244 whole entry, looked up): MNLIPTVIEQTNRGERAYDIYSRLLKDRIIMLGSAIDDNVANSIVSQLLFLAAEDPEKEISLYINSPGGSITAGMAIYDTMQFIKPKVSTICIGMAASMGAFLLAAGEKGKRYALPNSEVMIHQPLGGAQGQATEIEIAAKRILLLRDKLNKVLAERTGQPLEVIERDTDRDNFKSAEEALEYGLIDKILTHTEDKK
#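 ClpP 10 microg/mL final, pH 8 Tris/KCl buffer with BSA, glycerol, Tween-20; compound pinned in; FRET-FV substrate; RT 20 min; Ex320/Em430; ΔFRET vs ADEP 5.8 microM, DMSO, no enzyme.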
# Glioma ERSR ind – ER stress response induction in glioma. 420,000 tested, 0.02% active. AID 602332. Potency, µM, without a hit: top-dose activation, actives largely listed as activators. U87-MG GRP78 promoter luciferase reporter, 16 h; note: potency is the fitted concentration of half-maximal effect; series mostly up to about 76 µM; % of control where 0% means no effect; nearly all actives have a fitted effect of over 35% in size
#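 ERSR induction read as luciferase luminescence (Bright-Glo, 10 min at room temperature) in stably transfected human U87-MG glioma cells exposed to compounds for 16 h, using GRP78 as sensor.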
# MBNL1 CUG block – MBNL1-poly(CUG) RNA binding inhibition; Potency, µM (highest dose often 57.5 µM), inactives show top-dose activity change, negative = inhibition, most hits filed as inhibitors; AID 2675; TR-FRET MBNL1-His/biotin-(CUG)12 binding, 665/545 ratio; 280,000 tested, 0.036% active; active = well fitted inhibition curve with a large enough effect in the signal ratio, with a control signal flat, not every such curve was filed as active; inconclusive = small, poorly fitted or top-dose-only effect, or effect the other way, or a change in a side signal; inactive = no such curve, though single readings can be large or run the other way; the % refers to the signal ratio; note: potency is the fitted concentration of half-maximal effect; % is set by controls: 0 for no effect and ±100 for the full control effect
# Target sequence (Q9NR56 whole entry, looked up): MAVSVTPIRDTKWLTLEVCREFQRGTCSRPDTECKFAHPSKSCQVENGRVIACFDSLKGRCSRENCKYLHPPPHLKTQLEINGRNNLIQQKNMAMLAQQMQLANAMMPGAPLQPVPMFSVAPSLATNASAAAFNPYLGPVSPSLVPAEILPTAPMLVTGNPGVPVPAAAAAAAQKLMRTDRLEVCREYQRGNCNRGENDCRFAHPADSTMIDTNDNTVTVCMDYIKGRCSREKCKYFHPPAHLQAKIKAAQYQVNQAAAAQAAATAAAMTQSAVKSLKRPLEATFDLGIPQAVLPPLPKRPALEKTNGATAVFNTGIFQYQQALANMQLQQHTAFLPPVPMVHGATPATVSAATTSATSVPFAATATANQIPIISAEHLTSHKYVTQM
#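 Inhibition of protein-RNA binding appears as loss of TR-FRET between terbium anti-His antibody on MBNL1-His and streptavidin-XL665 on biotin-(CUG)12. Activity is normalized to buffer-only and uninhibited-complex controls.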
# Mito fusion act – mitochondrial division inhibition or fusion activation. Potency, µM (doses to about 46.1 µM), for the others: at the top dose growth rescue (activation), usual class: activators. S. cerevisiae fusion-defective mutant growth rescue, CellTiterGlo 48 h. 320,000 tested, 0.23% active; note: potency is the fitted concentration of half-maximal effect; % of control where 0% means no effect; nearly all actives have a fitted effect of over 45% in size
#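 Compounds are tested for their ability to restore growth of mitochondrial fusion-defective yeast strains at non-permissive 37C in YPEG medium over 48 hours. Viability is quantified by luciferase luminescence.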
# ClpP validation – inhibits B. subtilis ClpP protease, hit validation; Potency, µM (highest dose often 57.5 µM), inactives show at the highest dose activity change, negative = inhibition, most hits filed as inhibitors; 470 tested, 40% active; shares compounds with ClpP mod; purified B. subtilis ClpP, FRET-FV substrate cleavage, 20 min; note: potency is the fitted concentration of half-maximal effect; % is set by controls: 0 for no effect and ±100 for the full control effect; nearly all actives have a fitted effect of over 70% in size
# The depositor's hits bear a star; ? = inconclusive; · = no result shown; [ ] = another dose, or the depositor's remark. Rows were chosen to be rich in hits. Some 1.8% of all compounds tested hit in one or more screens of this group. Unless noted, calls come from the whole dose curve; as a rule, active = well fitted curve in the direction sought with a large enough effect; inconclusive = small, poorly fitted or top-dose-only effect, or another doubt; inactive = no such curve, though single readings can be large; an effect the other way counts as inactive or inconclusive.
SMILES,TCR activator,A-T KAP1 phos,ClpP mod,Glioma ERSR ind,MBNL1 CUG block,Mito fusion act,ClpP validation
O=C(Cn1c(=O)sc2ccccc21)NCCOc1ccccc1F,-2%[46.1 µM],14%,7.9µM*,1%,-9%,2%,-1%
O=C(NC1CCN(Cc2ccccc2)C1)c1cnn(-c2ncc3c(n2)-c2ccccc2CC3)c1C1CC1 (stereo unspecified),·,·,·,-3%,·,·,·
CCOc1ccc(C2C=C(c3ccc(C)cc3)Nc3nnnn32)cc1 (stereo unspecified),·,11%,10µM*,-2%,-6%,0%,-11%
CCC[C@]1(CCc2ccccc2)CC(O)=C([C@H](CC)c2cccc(NS(=O)(=O)c3ccc(C(F)(F)F)cn3)c2)C(=O)O1,·,·,·,1%,·,·,·
COc1cccc(N2CCN(C(=O)c3cc4c(s3)-c3c(C)cccc3OC4)CC2)c1,·,·,4%,3%,·,·,·
O=C(Nc1ccc2ccccc2c1)C(c1ccccc1)n1c(=O)c(-c2cc3ccccc3[nH]2)nc2ccccc21 (stereo unspecified),·,·,50%,·,·,·,13%
CCN(N=O)c1ccc(/C=C/c2ccnc3ccccc23)cc1,·,·,1%,-4%,·,·,·
COCCn1cc(C(=O)N2CCCC(C)C2)c2c3ccccc3n(C)c2c1=O (stereo unspecified),·,-3%,3.2µM*,-2%,6%,4%,15µM*
Cc1ccn2c(Nc3ccc(C(C)C)cc3)c(-c3ccsc3)nc2c1,·,·,4µM*,-1%,·,·,-16%
COc1ccc(-c2cc(C(F)(F)F)nc(N3CCN(C)CC3)n2)cc1,-3%,5%,-14%,-12%,0%,-5%,·
CC1=C(C(=O)Nc2ccccc2)C(c2ccc(C)cc2)N=C(Nc2nc3ccccc3o2)N1 (stereo unspecified),·,4%,5µM*,-1%,-1%,2%,24µM*
Cn1c(SCC2CCCO2)nnc1C1CCN(Cc2ccc(-c3cccc(Cl)c3)o2)CC1 (stereo unspecified),·,·,·,-3%,·,·,·
Nc1ccccc1S(=O)(=O)Nc1cccc2cccnc12,·,·,·,-12%,·,·,·
COc1nc(-c2ccc(C)cc2)ccc1-c1noc(-c2cccnc2)n1,2%,0%,?,-4%,4%,0%,19µM*
Nc1nc(N2CCN(C(=O)c3ccco3)CC2)nc2ccccc12,2%[46.1 µM],1%,4.5µM*,0%,-3%,-3%,27µM*
OC[C@@H](O)C(O)[C@H](O)[C@H](O)CO (stereo partly specified),·,·,·,-4%,·,·,·
CCOC(=O)c1ccc2[nH]c(C)c(CCC(C)=O)c(=O)c2c1,-5%,18%,?,-6%,-5%,-13%,·
O=C(Cc1ccc(F)cc1)Nc1cccc(-c2nc3cccnc3s2)c1,·,·,8.9µM*,0%,·,·,-13%
COc1cc(CN2CCC3(CCC(CNC(=O)c4ccccc4)O3)CC2)cc(OC)c1 (stereo unspecified),·,·,·,-2%,·,·,·
COc1cc2ccccc2cc1C(=O)Nc1ccc(Br)cn1,10%,4%,3.5µM*,7%,30%,1%,?
O=C(c1nc2nc(-c3cccs3)cc(C(F)(F)F)n2n1)N1CCN(Cc2ccccc2)CC1,-3%[46.1 µM],·,2.5µM*,8%,?,6%,24µM*
CCCCCNC(=O)C(c1ccc(-c2ccccc2)cc1)n1c(=O)c(-c2cc3ccccc3[nH]2)nc2ccccc21 (stereo unspecified),·,·,48%,·,·,·,14%
C=C(C)[C@]12C[C@@H](C)[C@@]34OC(Cc5ccccc5)(O[C@@H]1[C@@H]3C=C(COC(=O)Cc1cc(OC)c(O)cc1I)C[C@]1(O)C(=O)C(C)=C[C@@H]41)O2,·,·,·,-4%,·,·,·
Cc1cnc(C)c(-c2ccc(F)c3c2OC(CNC(=O)Cc2c(C)[nH]c4ccccc24)C3)n1 (stereo unspecified),·,·,·,-1%,·,·,·

# Compound activity from PubChem BioAssay.
